# Experimental data from ChEMBL document CHEMBL3988442, “University of Dundee, Small-Polar-MMV Screening Library” (2021).
# Out of some 69,000 compounds screened, about 950 (1.4%) showed an effect of 50% or more. The sample holds strong results, similar compounds and a random draw of the others, so the mix is not that of the screen.
# Test system: Mycobacterium tuberculosis
# Experiment: Cornell M. t heat shock assay; note: in the data most compounds retested in dose-response had high values
# Type: functional, organism-based
# Design: dose or concentration left out as unconfirmed
row,SMILES,Percent Effect
1,CC(C)=CCN1C[C@H]2CC[C@@H]1CN(Cc1cc(=O)[nH]c(=O)[nH]1)C2,13.63%
2,O=C(CCc1ccccc1Cl)NS(=O)(=O)c1ccc2c(c1)OCCO2,62.1%
3,CC(C1CCN(Cc2c(Cl)cncc2Cl)CC1)N1CCOCC1 (stereo unspecified),-44.11%
4,Cc1nc(N2CCOCC2)nc2c1CCN(Cc1cccnc1)CC2.O=C(O)C(F)(F)F,5.04%
5,Cc1c(CN2CCc3nc4sccc4c(=O)n3CC2)cnn1C.Cl,-11.07%
6,COc1ccncc1NCc1ccsc1,-12.4%
7,NC(=O)NC(=O)CN1CCN(c2nccs2)CC1,-3.548%
8,NC(=O)NC(=O)CCN1CCCN(c2nccs2)CC1,91.9%
9,O=S(=O)(C1CC1)N1CCc2ncnc(-c3ccsc3)c2CC1,-2.171%
10,Cc1ccc(OCCN(C)C(C)c2cccc(S(N)(=O)=O)c2)cc1 (stereo unspecified),-22.37%
11,CCS(=O)(=O)N1C[C@@H](OCc2ccccn2)[C@@H]2OCCC[C@@H]21.O=C(O)C(F)(F)F,-14.72%
12,CCCC(O)CN1CCC(=O)N(CCOC)Cc2cc3c(cc21)OCO3 (stereo unspecified),26.79%
13,CCn1c(C2CCCN2Cc2noc(C(C)(C)C)n2)nc2ccccc21 (stereo unspecified),50.31%
14,CCc1ccc(CN2Cc3nccn3CC(Cn3cncn3)C2)o1.O=C(O)C(F)(F)F (stereo unspecified),0.4246%
15,CCc1cc(N2CCC(n3cc(C(=O)NCC(C)C)nn3)CC2)ncn1,7.459%
16,CCOc1ccc(CNCC(O)c2ccccc2)cc1Cl.Cl (stereo unspecified),35.2%
17,Cc1noc(C)c1CN1CCCC2(CCN(CC3CCCC3)C2)C1.O=C(O)C(F)(F)F (stereo unspecified),-3.039%
18,CCOC(=O)c1n[nH]cc1-c1cncn1CCCn1nc(C)cc1C.Cl,8.544%
19,CCS(=O)(=O)NC[C@]12COC[C@H]1CN(Cc1cccc(OC)c1)C2.O=C(O)C(F)(F)F,-11.48%
20,CCN1Cc2ccccc2N(C(=O)C2CCC2)CCC1=O,52.52%
21,CCCc1cc(=O)[nH]c(SCc2ccccn2)n1,69.86%
22,Cl.c1nc(N2CCOCC2)sc1-c1cncn1CCCN1CCCCC1,-3.925%
23,CC(=O)Nc1nc(C(=O)NCc2ccc(N3CCCCCC3)nc2)cs1,8.395%
24,CN1C(=O)CC(c2ccccc2)C12CCN(CC1CC1)CC2.O=C(O)C(F)(F)F (stereo unspecified),1.497%
25,CC(C)Cc1cc(NC(=O)c2ccncc2)n(C)n1,18.34%
26,CN(C)c1nccc(N2CCO[C@H]3CN(Cc4nccn4C)C[C@H]32)n1.O=C(O)C(F)(F)F,-13.16%
